Reference: PubChem BioAssay AID1159580 (chemical genetic matrix, 2015)
Several values for one entry are separate records, joined by “and”; a condition that tells them apart may be missing. Equal values may be shown once. The campaign covered roughly 5,500 compounds. About 2,000 (36%) were called active. About 18% were inconclusive and are not listed. Cut-off read from the data, not from the text of the source: active = normalized growth mostly below about 0.91 (no sharp cut-off); inconclusive = no clear call, values can overlap the other calls; inactive = mostly above about 0.92. Some of the results follow.

Experiment: chemical genetic growth profiling, strain panel (AID 1159580);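 note: tested at 20 µM; growth read once vehicle control cultures reached saturation at 30 °C; 1 = growth at the plate median or of vehicle wells; lower values mean less growth of the strain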
Settings: S. cerevisiae deletion strains, growth OD

Measured: normalized growth

COc1ccc(C2CC(=O)c3ccc(OC)cc3O2)cc1 (centres undefined)
active: locus YBR009C, strain hhf1, active compounds read low 0.854 | locus YBR021W, strain FUR4, active compounds read low 0.805 | locus YDL074C, strain BRE1, active compounds read low 0.689 | locus YDL192W, strain arf1, active compounds read low 0.891 | locus YDR162C, strain NBP2, active compounds read low 0.74 | locus YDR195W, strain ref2 1.19 [resistant] | locus YDR318W, strain mcm21, active compounds read low 0.906 | locus YDR392W, strain spt3, active compounds read low 0.538 | locus YDR502C, strain sam2, active compounds read low 0.882 | locus YEL061C, strain CIN8, active compounds read low 0.905 | locus YER155C, strain BEM2 (second series), active compounds read low 0.683 | locus YER167W, strain BCK2, active compounds read low 0.89 | locus YGL086W, strain mad1, active compounds read low 0.898 | locus YGL240W, strain doc1, active compounds read low 0.786 | locus YGL248W, strain PDE1, active compounds read low 0.843 | locus YGL253W, strain hxk2, active compounds read low 0.891 | locus YGR135W, strain pre9, active compounds read low 0.857 | locus YGR229C, strain SMI1, active compounds read low 0.504 | locus YGR252W, strain gcn5, active compounds read low 0.628 | locus YHR030C, strain SLT2, active compounds read low 0.744 and 0.843 | locus YHR129C, strain ARP1, active compounds read low 0.882 | locus YHR142W, strain chs7, active compounds read low 0.842 | locus YIL066C, strain RNR3, active compounds read low 0.793 | locus YIR030C, strain dcg1, active compounds read low 0.92 | locus YJL095W, strain BCK1, active compounds read low 0.523 and 0.838 | locus YJL164C, strain tpk1, active compounds read low 0.898 | locus YJL166W, strain qcr8, active compounds read low 0.859 | locus YJR066W, strain TOR1, active compounds read low 0.805 | locus YKL009W, strain mrt4, active compounds read low 0.862
inactive: locus YAL021C, strain ccr4, active compounds read low 0.953 | locus YAL026C, strain drs2, active compounds read low 0.939 | locus YAL030W, strain snc1, active compounds read low 0.954 | locus YBL061C, strain skt5, active compounds read low 0.948 | locus YBR023C, strain chs3, active compounds read low 0.915 | locus YBR171W, strain sec66, active compounds read low 0.936 | locus YBR229C, strain ROT2, active compounds read low 0.963 | locus YBR231C, strain swc5, active compounds read low 0.921 | locus YBR279W, strain paf1, active compounds read low 0.95 | locus YCL011C, strain gbp2, active compounds read low 0.928 | locus YCL016C, strain dcc1, active compounds read low 0.939 | locus YCL029C, strain bik1, active compounds read low 0.923 | locus YCL061C, strain MRC1, active compounds read low 0.932 | locus YCL069W, strain vba3, active compounds read low 0.961 | locus YCR088W, strain abp1, active compounds read low 0.957 | locus YDL005C, strain med2, active compounds read low 0.96 | locus YDL035C, strain GPR1, active compounds read low 0.872 | locus YDL040C, strain nat1, active compounds read low 0.956 | locus YDL101C, strain DUN1, active compounds read low 0.9 | locus YDL185W, strain tfp1, active compounds read low 0.938 | locus YDR001C, strain nth1, active compounds read low 0.951 | locus YDR069C, strain doa4, active compounds read low 0.953 | locus YDR101C, strain arx1, active compounds read low 0.93 | locus YDR137W, strain rgp1, active compounds read low 0.966 | locus YDR159W, strain sac3, active compounds read low 0.929 | locus YDR297W, strain sur2, active compounds read low 0.948 | locus YDR334W, strain swr1, active compounds read low 0.961 | locus YDR335W, strain msn5, active compounds read low 0.953 | locus YDR388W, active compounds read low 0.955 | locus YEL003W, strain gim4, active compounds read low 0.94 | locus YEL037C, strain rad23, active compounds read low 0.962 | locus YEL061C, strain CIN8 (second series), active compounds read low 0.967 | locus YER015W, strain faa2, active compounds read low 0.96 | locus YER016W, strain bim1, active compounds read low 0.963 | locus YER110C, active compounds read low 0.937 | locus YER111C, strain swi4, active compounds read low 0.959 | locus YER155C, strain BEM2, active compounds read low 0.979 | locus YFR010W, strain ubp6, active compounds read low 0.954 | locus YGL078C, strain dbp3, active compounds read low 0.958 | locus YGL167C, strain pmr1, active compounds read low 0.938 | locus YGL173C, strain kem1, active compounds read low 0.931 | locus YGL227W, strain vid30, active compounds read low 0.959 | locus YHR013C, strain ard1, active compounds read low 0.866 | locus YHR027C, strain rpn1, active compounds read low 0.965 | locus YHR079C, strain IRE1 (second series), active compounds read low 0.97 | locus YHR079C, strain IRE1, active compounds read low 0.878 | locus YHR094C, strain hxt1, active compounds read low 0.956 | locus YHR200W, strain rpn10, active compounds read low 0.929 | locus YIL073C, strain SPO22, active compounds read low 0.772 | locus YIL125W, strain kgd1, active compounds read low 0.94 | locus YJL092W, strain hpr5, active compounds read low 0.957 | locus YJL095W, strain BCK1 (second series), active compounds read low 0.927 | locus YJL115W, strain asf1, active compounds read low 0.954 | locus YJL129C, strain trk1, active compounds read low 0.992 | locus YJL134W, strain LCB3, active compounds read low 0.975 | locus YJL154C, strain vps35, active compounds read low 0.977 | locus YJL168C, strain set2, active compounds read low 0.95 | locus YJL187C, strain SWE1 (second series), active compounds read low 0.868 | locus YJL187C, strain SWE1, active compounds read low 0.948 | locus YJR043C, strain POL32, active compounds read low 0.861
